Measurements reported in PubChem BioAssay (EPA / NIEHS).
Calls of active or inactive are those of the source. The calls were made as follows: active = hit-call score of the fitted dose curve at least 0.9, where 1 is the maximum; inactive = score below 0.9.

Columns and labels:
[1] = read-out: Interleukin-8 (IL8), CXCL8 (gene 3576); experiment: BSK_CASM3C_IL8: BioMAP Diversity Plus: CASM3C Assay for Interleukin-8 (IL8) Biomarker Activity (AID 2283042); details: primary human coronary artery smooth muscle cells; actives raise or lower the signal;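 also: IL-8 protein level quantified by ELISA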
[2] = read-out: Human Leukocyte Antigen - DR isotype (HLADR), HLA-DRA (gene 3122); experiment: BSK_CASM3C_HLADR: BioMAP Diversity Plus: CASM3C Assay for Human Leukocyte Antigen - DR isotype (HLADR) Biomarker Activity (AID 2283043); details: primary human coronary artery smooth muscle cells; actives raise or lower the signal;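 also: cell-surface HLA-DR protein level quantified by ELISA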
[3] = read-out: Macrophage colony-stimulating factor (MCSF), CSF1 (gene 1435); experiment: BSK_CASM3C_MCSF: BioMAP Diversity Plus: CASM3C Assay for Macrophage colony-stimulating factor (MCSF) Biomarker Activity (AID 2283044); details: primary human coronary artery smooth muscle cells; actives raise or lower the signal;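 also: M-CSF protein amount quantified by ELISA after 24 h exposure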
[4] = read-out: Low-density lipoprotein receptor (LDLR), LDLR (gene 3949); experiment: BSK_CASM3C_LDLR: BioMAP Diversity Plus: CASM3C Assay for Low-density lipoprotein receptor (LDLR) Biomarker Activity (AID 2283045); details: primary human coronary artery smooth muscle cells; actives raise or lower the signal;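 also: LDLR protein level on the cell surface quantified by ELISA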
[5] = read-out: Monocyte Chemoattractant Protein-1 (MCP1), CCL2 (gene 6347); experiment: BSK_CASM3C_MCP1: BioMAP Diversity Plus: CASM3C Assay for Monocyte Chemoattractant Protein-1 (MCP1) Biomarker Activity (AID 2283046); details: primary human coronary artery smooth muscle cells; actives raise or lower the signal;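 also: MCP-1 level quantified by ELISA 24 h after dosing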
[6] = BSK_CASM3C_Proliferation: Cell Proliferation Assessment in the BioMAP Diversity Plus: CASM3C Assay (AID 2283047); details: primary human coronary artery smooth muscle cells;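 also: sulforhodamine B total protein stain as relative cell number at 560 nm; sub-confluent cells exposed 48 h before staining; fitted both ways against DMSO so gain or loss of cell number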
[7] = read-out: Monokine induced gamma interferon (MIG), CXCL9 (gene 4283); experiment: BSK_CASM3C_MIG: BioMAP Diversity Plus: CASM3C Assay for Monokine induced gamma interferon (MIG) Biomarker Activity (AID 2283048); details: primary human coronary artery smooth muscle cells; actives raise or lower the signal;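 also: MIG protein level measured by ELISA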
[8] = read-out: serum amyloid A (SAA), SAA1 (gene 6288); experiment: BSK_CASM3C_SAA: BioMAP Diversity Plus: CASM3C Assay for serum amyloid A (SAA) Biomarker Activity (AID 2283049); details: primary human coronary artery smooth muscle cells; actives raise or lower the signal;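 also: SAA protein level quantified by ELISA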
[9] = BSK_CASM3C_SRB: Viability Assessment in the BioMAP Diversity Plus: CASM3C Assay (AID 2283050); details: primary human coronary artery smooth muscle cells;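 also: total protein by SRB staining as cytotoxicity measure in parallel cultures; cells exposed to compound for 24 h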
[10] = read-out: Thrombomodulin, THBD (gene 7056); experiment: BSK_CASM3C_Thrombomodulin: BioMAP Diversity Plus: CASM3C Assay for Thrombomodulin Biomarker Activity (AID 2283051); details: primary human coronary artery smooth muscle cells; actives raise or lower the signal;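 also: thrombomodulin protein level measured by ELISA 24 h after dosing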
[11] = read-out: Tissue Factor, F3 (gene 2152); experiment: BSK_CASM3C_TissueFactor: BioMAP Diversity Plus: CASM3C Assay for Tissue Factor Biomarker Activity (AID 2283052); details: primary human coronary artery smooth muscle cells; actives raise or lower the signal;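 also: cell surface tissue factor protein level read by ELISA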
[12] = read-out: Urokinase-type plasminogen activator receptor (uPAR), PLAUR (gene 5329); experiment: BSK_CASM3C_uPAR: BioMAP Diversity Plus: CASM3C Assay for Urokinase-type plasminogen activator receptor (uPAR) Biomarker Activity (AID 2283054); details: primary human coronary artery smooth muscle cells; actives raise or lower the signal;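 also: cell-surface uPAR protein level quantified by ELISA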
[13] = read-out: Vascular cell adhesion molecule 1 (VCAM1), VCAM1 (gene 7412); experiment: BSK_CASM3C_VCAM1: BioMAP Diversity Plus: CASM3C Assay for Vascular cell adhesion molecule 1 (VCAM1) Biomarker Activity (AID 2283055); details: primary human coronary artery smooth muscle cells; actives raise or lower the signal;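 also: VCAM-1 protein level quantified by ELISA on the cells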
[14] = read-out: Collagen III, COL3A1 (gene 1281); experiment: BSK_hDFCGF_CollagenIII: BioMAP Diversity Plus: hDFCGF Assay for Collagen III Biomarker Activity (AID 2283056); details: primary human foreskin fibroblasts; actives raise or lower the signal
In short: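 Response relative to DMSO, fitted in both directions, reflects ELISA-measured collagen III in human primary skin fibroblasts 24 h after compound addition.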

[15] = read-out: Epidermal growth factor receptor (EGFR), EGFR (gene 1956); experiment: BSK_hDFCGF_EGFR: BioMAP Diversity Plus: hDFCGF Assay for Epidermal growth factor receptor (EGFR) Biomarker Activity (AID 2283057); details: primary human foreskin fibroblasts; actives raise or lower the signal
In short: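 ELISA readout of EGFR on human dermal fibroblasts (primary foreskin cells), 24 h post-dosing; bidirectional curve fit vs DMSO baseline, gain or loss of signal scored.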

[16] = read-out: Interleukin-8 (IL8), CXCL8 (gene 3576); experiment: BSK_hDFCGF_IL8: BioMAP Diversity Plus: hDFCGF Assay for Interleukin-8 (IL8) Biomarker Activity (AID 2283058); details: primary human foreskin fibroblasts; actives raise or lower the signal
In short: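 Fibroblast monolayers (human foreskin, hDFCGF) received test chemical for 24 h before ELISA detection of IL-8; either increases or decreases relative to DMSO count as activity.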

[17] = BSK_hDFCGF_Proliferation: Cell Proliferation Assessment in the BioMAP Diversity Plus: hDFCGF Assay (AID 2283059); details: primary human foreskin fibroblasts;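 also: curves fitted for both rise and fall of signal versus DMSO baseline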
In short: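 Primary human foreskin fibroblasts, sub-confluent; […]; 10% TCA fix, 0.1% SRB stain, A560 total protein. Gain/loss fitted bidirectionally vs DMSO control.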

[18] = read-out: Macrophage colony-stimulating factor (MCSF), CSF1 (gene 1435); experiment: BSK_hDFCGF_MCSF: BioMAP Diversity Plus: hDFCGF Assay for Macrophage colony-stimulating factor (MCSF) Biomarker Activity (AID 2283060); details: primary human foreskin fibroblasts; actives raise or lower the signal
In short: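 fibroblasts (human foreskin, primary), 24 h post-dose; M-CSF by ELISA; bidirectional fit, DMSO = baseline.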

[19] = BSK_hDFCGF_SRB: Viability Assessment in the BioMAP Diversity Plus: hDFCGF Assay (AID 2283061); details: primary human foreskin fibroblasts;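 also: cells exposed to compound for 24 h before the read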
In short: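 SRB-based viability read on primary human skin fibroblasts at 24 h: TCA fixation, 0.1% dye, 560 nm. Gain or loss of signal is fitted against the DMSO negative control.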

Measured: AC50

COC(=O)C=C(C)OP(=O)(OC)OC
inactive: [1] | [2] | [3] | [4] | [5] | [6] | [7] | [8] | [9] | [10] | [11] | [12] | [13] | [14] | [15] | [16] | [17] | [19]
active: [18] 0.157 µM

CC(C)(C)c1ccc(CSc2cnn(C(C)(C)C)c(=O)c2Cl)cc1
inactive: [1] | [2] | [3] | [5] | [7] | [8] | [9] | [11] | [12] | [13] | [15] | [16] | [19]
active: [4] 20 µM | [6] 6.17 µM | [10] 31.8 µM | [14] 12.9 µM | [17] 4.68 µM | [18] 7.69 µM

CNC(=S)S
inactive: [1] | [2] | [3] | [4] | [5] | [6] | [7] | [8] | [9] | [11] | [12] | [13] | [14] | [15] | [16] | [18] | [19]
active: [10] 9.42 µM | [17] 20 µM

COC(=O)N(OC)c1ccccc1COc1ccn(-c2ccc(Cl)cc2)n1
inactive: [2] | [3] | [4] | [5] | [7] | [8] | [9] | [11] | [12] | [15]
active: [1] 15.8 µM | [6] 6.45 µM | [10] 31.2 µM | [13] 11.7 µM | [14] 0.8 µM | [16] 5.63 µM | [17] 1.84 µM | [18] 20 µM | [19] 13.4 µM

Oc1ccccc1-c1ccccc1
inactive: [1] | [2] | [3] | [4] | [5] | [6] | [7] | [8] | [9] | [10] | [11] | [12] | [13] | [14] | [15] | [16] | [17] | [18] | [19]

COc1nc(NC(C)C)nc(NC(C)C)n1
inactive: [1] | [2] | [3] | [4] | [5] | [6] | [7] | [8] | [9] | [10] | [11] | [12] | [13] | [14] | [15] | [16] | [17] | [18] | [19]

COP(=S)(OC)Oc1nc(Cl)c(Cl)cc1Cl
active: [6] 32.1 µM | [10] 16.1 µM | [14] 20 µM | [17] 28.2 µM | [18] 30 µM
inactive: [1] | [2] | [3] | [4] | [5] | [7] | [8] | [9] | [11] | [12] | [13] | [15] | [16] | [19]

COP(N)(=O)SC (stereo not drawn)
inactive: [1] | [2] | [3] | [4] | [5] | [6] | [7] | [8] | [9] | [10] | [11] | [12] | [13] | [14] | [15] | [16] | [17] | [18] | [19]

Cc1c(F)c(F)c(COC(=O)C2C(/C=C(\Cl)C(F)(F)F)C2(C)C)c(F)c1F (stereo not drawn)
active: [10] 14 µM | [17] 10.8 µM | [18] 3.03 µM
inactive: [1] | [2] | [3] | [4] | [5] | [6] | [7] | [8] | [9] | [11] | [12] | [13] | [14] | [15] | [16] | [19]

CCNc1nc(Cl)nc(NCC)n1
inactive: [1] | [2] | [3] | [4] | [5] | [6] | [7] | [8] | [9] | [10] | [11] | [12] | [13] | [14] | [15] | [16] | [17] | [18] | [19]

O=C(Nc1ccccc1)Nc1ccnc(Cl)c1
active: [1] 13 µM | [6] 28.6 µM | [15] 0.148 µM
inactive: [2] | [3] | [4] | [5] | [7] | [8] | [9] | [10] | [11] | [12] | [13] | [14] | [16] | [17] | [18] | [19]

CCNc1nc(Cl)nc(NC(C)C)n1
inactive: [1] | [2] | [3] | [4] | [5] | [6] | [7] | [8] | [9] | [10] | [11] | [13] | [14] | [15] | [16] | [17] | [18] | [19]
active: [12] 20 µM
